Source: PubChem BioAssay (NCI)
The panel holds about 83,000 compounds, 20% with a hit somewhere; the sample as a whole holds those more often.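 Note: values are percent growth. 100 is the growth of untreated cells, values between 100 and 0 indicate rising inhibition; between -100 and 0 indicates cell death.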 Unmarked numbers belong to inactive results. Activity calls are given as the source filed them. The calls were made as follows: active = growth percent below 10; inactive = the rest.

Legend:
Assay in all cases: NCI-60 one-dose screen, 48 h (100 = growth as untreated, 0 = no growth, -100 = all killed)
Conditions in all cases: 10 µM unless noted
DU-145 prostate = tested on: DU-145 prostate
K-562 leukemia = tested on: K-562 leukemia
MALME-3M melanoma = tested on: MALME-3M melanoma
MDA-MB-231 breast = tested on: MDA-MB-231 breast
RXF 393 renal = tested on: RXF 393 renal
SF-268 CNS = tested on: SF-268 CNS
SF-539 CNS = tested on: SF-539 CNS
M14 melanoma = tested on: M14 melanoma
HCT-15 colon = tested on: HCT-15 colon
HT29 colon = tested on: HT29 colon
SNB-75 CNS = tested on: SNB-75 CNS
SNB-19 CNS = tested on: SNB-19 CNS
PC-3 prostate = tested on: PC-3 prostate
SK-MEL-5 melanoma = tested on: SK-MEL-5 melanoma
UACC-62 melanoma = tested on: UACC-62 melanoma
LOX IMVI melanoma = tested on: LOX IMVI melanoma
SK-MEL-28 melanoma = tested on: SK-MEL-28 melanoma
SF-295 CNS = tested on: SF-295 CNS
UACC-257 melanoma = tested on: UACC-257 melanoma
U251 CNS = tested on: U251 CNS

SMILES | growth (DU-145 prostate) | growth (K-562 leukemia) | growth (MALME-3M melanoma) | growth (MDA-MB-231 breast) | growth (RXF 393 renal) | growth (SF-268 CNS) | growth (SF-539 CNS) | growth (M14 melanoma) | growth (HCT-15 colon) | growth (HT29 colon) | growth (SNB-75 CNS) | growth (SNB-19 CNS) | growth (PC-3 prostate) | growth (SK-MEL-5 melanoma) | growth (UACC-62 melanoma) | growth (LOX IMVI melanoma) | growth (SK-MEL-28 melanoma) | growth (SF-295 CNS) | growth (UACC-257 melanoma) | growth (U251 CNS)
O=c1c2cccc3c(NC4CCCCC4)ccc(c32)c2nc3ccccc3n12 | 98.7% | 66.9% | 96.1% | 82.3% | 112% | 99.5% | 96.2% | 86.7% | 74.8% | 76.8% | 83% | 89.4% | 80% | 66.1% | 82.8% | 73.4% | 92.1% | – | – | –
CCCCCCCCCCCCCCCCNCCC[C@@H](C)[C@H]1CC[C@H]2[C@@H]3[C@H](OCCCN)C[C@@H]4C[C@H](OCCCN)CC[C@]4(C)[C@H]3C[C@H](OCCCN)[C@]12C | -82.2% (active) | -34.7% (active) | -60.7% (active) | -98.2% (active) | -41.2% (active) | -38.2% (active) | -68% (active) | -28.7% (active) | 7.08% (active) | -41% (active) | -64.8% (active) | -66.6% (active) | -14.4% (active) | 3.14% (active) | -64.2% (active) | -60.4% (active) | -64.7% (active) | – | – | –
CC/C=C\C[C@H](O)C/C=C1/C(=O)C=C[C@@H]1C/C=C\CCCC(N)=O | 18.8% | -1.14% (active) | -14.8% (active) | 20.4% | -81% (active) | 27.3% | – | – | -36.8% (active) | -1.88% (active) | 69.3% | 26.9% | 19.6% | -94.8% (active) | -45.8% (active) | -56.2% (active) | -14.5% (active) | -22.2% (active) | -11.7% (active) | 0.507% (active)
